Screening results as filed in PubChem BioAssay.
Rows were chosen to be rich in hits. Some 21% of all compounds tested hit in one or more screens of this group.
Pf growth 96h = Primary qHTS for delayed death inhibitors of the malarial parasite plastid, 96 hour incubation; P. falciparum luciferase reporter growth, 96 h; Potency, µM (highest dose often 28.7 µM), for the others: top-dose activity change, negative = inhibition, usual class: inhibitors; 320,000 tested, 6.9% active; further: potency means the concentration at half of the fitted maximal effect; on the % scale 0 is the no-effect control and ±100 the full control effect
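Readout is luminescence from an integrated firefly luciferase in P. falciparum. Red cells, 2% hematocrit and 0.05% parasitemia final, were cultured with compound through two parasite generations (96 hours) at 37 C, 5% CO2.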
Shiga toxin inh = A qHTS for Small Molecule Inhibitors of Shiga Toxin; AID 2315, 2010; inhibition, % at 38.7 µM; Vero cells, Shiga toxin protein synthesis inhibition reporter; 290,000 tested, 9.2% active; in the data active means inhibition mostly above about 28%, no sharp cut-off; inactive means mostly below about 43%; further: 0% is about no effect
HCV inh = qHTS Assay for Inhibitors of Hepatitis C Virus (HCV); Potency, µM (doses to about 41.8 µM), for inactives: top-dose activity change, negative = inhibition, usual class: inhibitors; Huh7.5.1 HCVcc-Cre infection, luciferase reporter, 44 h; AID 651820, 2012; 340,000 tested, 3.4% active; further: potency means the concentration at half of the fitted maximal effect; on the % scale 0 is the no-effect control and ±100 the full control effect
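A cell-based infection assay in which seeded cells (1,000 per well) receive test compound after 4 h, are inoculated with HCVcc-Cre at approximately 0.5 moi, and are incubated 44 h before luminescence detection.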
Pf growth 48h = Primary qHTS for delayed death inhibitors of the malarial parasite plastid, 48 hour incubation | 310,000 tested, 5.9% active | P. falciparum luciferase growth in erythrocytes, 48 h | Potency, µM (highest dose often 28.7 µM), for the others: at the highest dose activity change, negative = inhibition, usual class: inhibitors; further: potency means the concentration at half of the fitted maximal effect; on the % scale 0 is the no-effect control and ±100 the full control effect
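Compounds are pin-transferred into medium, infected erythrocytes (2% hematocrit, 0.1% parasitemia final) are added, and plates sit one parasite generation at 37 C in 5% CO2. Detection reagent is then added and luminescence measured.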
HCMV antiviral = qHTS Assay for inhibitors of the human cytomegalovirus (HCMV). HFF cells, HCMV-luciferase reporter, 72 h; active compounds read low. activity change, negative = inhibition, % at 57.5 µM. 410,000 tested, 4.5% active; in the data active means activity change below about -60%; inconclusive means no clear call, values can overlap the other calls; inactive means above about -39%; further: on the % scale 0 is the no-effect control and ±100 the full control effect
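Luciferase read-out from HCMV-luciferase-infected HFFs (MOI 1 PFU/cell) 72 h post infection at 37C; compounds added after 16 h cell attachment; activity normalized between buffer-only basal and Salinomycin (10uM) inhibitor controls.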
Cycloheximide cs = Cycloheximide Counterscreen for Small Molecule Inhibitors of Shiga Toxin; max response, %; 300,000 tested, 12% active; cell reporter, cycloheximide protein synthesis inhibition counterscreen; AID 2314, 2010; in the data active means max response mostly above about 13%, no sharp cut-off; inactive means mostly below about 14%; further: read at 38.3 µM for the half of the compounds with a filed dose; 0% is about no effect
An asterisk follows results filed as active; ? = inconclusive; nt = no result shown; + = active, no number; [ ] = dose if it differs, or a comment. Unless noted, the call rests on the fitted dose curve; in most records, active means well fitted inhibition curve with a large enough effect; inconclusive means small, poorly fitted or top-dose-only effect, or another doubt; inactive means no such curve, though single readings can be large or run the other way.

SMILES	Pf growth 96h	Shiga toxin inh	HCV inh	Pf growth 48h	HCMV antiviral	Cycloheximide cs
Cc1ccc2[nH]c3c(c2c1)CN(C(=O)CN1CCN(c2cccc(C)c2C)CC1)CC3	nt	4.9	6.31µM*	?	19.8	-2.4
Cc1ccc(C(=O)Nc2ccc(N3CCCCC3)cc2)cc1	nt	nt	nt	nt	37.5	nt
CCN1CCN(C(=O)CCCCCn2c(=O)[nH]c3cc(C(=O)OC)ccc3c2=O)CC1	?	-8.6	6.0%	nt	6.7	-4.4
COc1ccccc1NC(=O)N1CC=C(c2c[nH]c3ccccc23)CC1	nt	nt	nt	nt	43.4	nt
CCc1ccc2oc(C(=O)N(Cc3cccc(Cl)c3)Cc3ccco3)c(C)c2c1	nt	nt	nt	nt	3.5	nt
O=C(Nc1ccc2c(c1)OCO2)N1CCOCC1	nt	65.9*	1.2%	37.8%	41.0	35.6*
COc1ccc(/C=N/n2c(N)nc(-c3ccccc3)c2-c2ccccc2)cc1	?	86.3*	?	?	?	30.6*
CC(=O)Nc1ccc(S(=O)(=O)NCCc2ccc3c(c2)OCCO3)cc1	nt	nt	nt	nt	-11.1	nt
COc1cc(OC)cc(C(=O)NC(=S)Nc2nnn(C)n2)c1	-17.2%	7.4	22.0%	17.8%	-5.3	-3.5
CCCCCn1c(N)c(C(=O)NCc2cccs2)c2nc3ccccc3nc21	?	11.7	-14.7%	2.4%	-1.4	0.3
CCCCCCCCn1cnc2c(N)c(C)c(C)cc21	?	-12.4	1.58µM*	?	-12.9	-4.0
CC1CN(CC(O)COC(c2ccc(Cl)cc2)c2ccc(Cl)cc2)CC(C)O1 (stereo not given)	?	-11.2	10µM*	3.7µM*	53.0	-2.9
CN(CCC#N)c1ccc(/C=C(\C#N)c2ccccn2)cc1	81.0%	+	?	111.3%	-17.9	48.2*
OCC(Cc1ccccc1)NCc1ccccc1C(F)(F)F (stereo not given)	33.4%	-0.9	5.6%	-6.4%	10.4	-2.2
Cc1ccc2c(c1)cc(C(=O)Nc1ccccc1C)n2C	nt	nt	nt	nt	38.0	nt
Cc1ccc2c(CN3CCN(S(=O)(=O)/C=C/c4ccccc4)CC3)cc(=O)oc2c1	9.28µM*	-3.7	?	?	-11.6	2.2
CCOc1ccc(S(=O)(=O)Nc2cccc(OC)c2)cc1	43.0%	16.2	10µM*	nt	?	-2.7
O=C(Nc1ccc2c(c1)OCO2)c1nn(-c2ccccc2)c(=O)c2ccccc12	13.1µM*	-8.4	?	11.7µM*	?	-4.2
CN1CCN(c2nc(N(C)C)oc(=O)c2C#N)CC1	0.0037µM*	-15.8	3.3%	-13.3%	-16.3	-2.8
CC(=O)Oc1cc2c(c3ccccc13)CCC2=O	nt	nt	?	nt	12.7	nt
COc1nnc(-c2ccccc2)s1	13.2%	41.2*	10.0%	16.8%	23.4	15.4
Cc1c2cnn(CC(=O)N3CCN(c4ccc(F)cc4)CC3)c(=O)c2c(C)n1Cc1ccccc1F	nt	nt	nt	nt	-18.3	nt
Cc1ccc(NC(=O)C2(C)CCN2C(=O)CCC2CCCC2)cc1C (stereo not given)	nt	nt	nt	nt	-10.1	nt
CC1(C(=O)N/N=C/c2ccc3c(c2)OCO3)CC1(Br)Br (stereo not given)	5.22µM*	13.5	-5.7%	11.2%	44.3	17.4
Cc1ccc(/C=N/NC(=O)C2(C)CC2(Br)Br)cc1 (stereo not given)	?	37.9	?	2.8%	-32.0	13.2*
SMILES	Pf growth 96h	Shiga toxin inh	HCV inh	Pf growth 48h	HCMV antiviral	Cycloheximide cs
CC1CCCCC1NC(=O)COC(=O)c1cccn1C (stereo not given)	-14.5%	nt	6.1%	-3.5%	-26.5	nt
Cc1nc(SCC(=O)OCc2ccccc2)c(C#N)c(-c2ccccc2)c1C(=O)Nc1ccccc1	?	12.9	-22.9%	?	1.0	-2.5
O=C(Nc1ccc(Cl)cc1)OCc1cn(-c2ccccc2)nn1	33.2%	29.5	4.3%	231.3%	-12.8	30.2*
CC(C)(Oc1ccc(Cl)cc1)C(=O)OCC(=O)N1CCN(c2ccccc2)CC1	17.3%	nt	12.1%	11.3%	-4.2	nt
COc1ccc(S(=O)(=O)N2CCNC(=O)C2)cc1Br	0.3%	-17.3	25.5%	0.0%	3.5	-3.1
COCc1ccc(CN2CCc3c([nH]c4ccccc34)C2C(C)(C)C)o1 (stereo not given)	-28.9%[5.75 µM]	39.2	-12.2%	86.1%	55.9	20.7*
